# Laboratory results published in PMC9911399, “Two distinct binding modes provide the RNA-binding protein RbFox with extraordinary sequence specificity”.
# Residue numbers refer to the chain shown, from its start. In all, about 16,000 sequences were measured (“ka relative to ugcaugu”: median about 0.0091, highest 2% from about 0.032 on). The sample as a whole holds a higher share of the highest values than the screen did.
# T1: RBFOX1 RRM (Homo sapiens, UniProt Q9NWB1 109-208)
# T1 sequence: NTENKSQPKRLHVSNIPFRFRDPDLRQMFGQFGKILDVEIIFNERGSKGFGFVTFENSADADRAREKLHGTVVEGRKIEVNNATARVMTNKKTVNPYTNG
# B1: UUUCUCU (DNA:RNA)
# RNA: GGGAGACCGGAAUUCAGAUUGUCCUUUCUCUUUAAAUCCCGUCGUAGCCACCA
# DNA 1: CAATCTGAATTCCGGTCTCCC
# DNA 2: TGGTGGCTACGACGGGATT
# B2: CAUGAAC (DNA:RNA)
# RNA: B1 RNA with U25C, U26A, C28G, U29A, C30A, U31C
# DNA 1: CAATCTGAATTCCGGTCTCCC
# DNA 2: TGGTGGCTACGACGGGATT
# B3: CGAUGUC (DNA:RNA)
# RNA: GGGAGACCGGAAUUCAGAUUGUCCCGAUGUCUUAAAUCCCGUCGUAGCCACCA
# DNA 1: CAATCTGAATTCCGGTCTCCC
# DNA 2: TGGTGGCTACGACGGGATT
# B4: CGUGGUC (DNA:RNA)
# RNA: B3 RNA with A27U, U28G
# DNA 1: CAATCTGAATTCCGGTCTCCC
# DNA 2: TGGTGGCTACGACGGGATT
# B5: UCUGCGG (DNA:RNA)
# RNA: B1 RNA with U26C, C28G, U29C, C30G, U31G
# DNA 1: CAATCTGAATTCCGGTCTCCC
# DNA 2: TGGTGGCTACGACGGGATT
# B6: AAAACGU (DNA:RNA)
# RNA: B3 RNA with C25A, G26A, U28A, G29C, U30G, C31U
# DNA 1: CAATCTGAATTCCGGTCTCCC
# DNA 2: TGGTGGCTACGACGGGATT
# B7: AGUCCGC (DNA:RNA)
# RNA: B3 RNA with C25A, A27U, U28C, G29C, U30G
# DNA 1: CAATCTGAATTCCGGTCTCCC
# DNA 2: TGGTGGCTACGACGGGATT
# B8: GUGACCG (DNA:RNA)
# RNA: B1 RNA with U25G, U27G, C28A, U29C, U31G
# DNA 1: CAATCTGAATTCCGGTCTCCC
# DNA 2: TGGTGGCTACGACGGGATT
# B9: GAGACCG (DNA:RNA)
# RNA: B1 RNA with U25G, U26A, U27G, C28A, U29C, U31G
# DNA 1: CAATCTGAATTCCGGTCTCCC
# DNA 2: TGGTGGCTACGACGGGATT
# B10: GAGAUUG (DNA:RNA)
# RNA: B3 RNA with C25G, G26A, A27G, U28A, G29U, C31G
# DNA 1: CAATCTGAATTCCGGTCTCCC
# DNA 2: TGGTGGCTACGACGGGATT
# B11: GCGCGAA (DNA:RNA)
# RNA: B3 RNA with C25G, G26C, A27G, U28C, U30A, C31A
# DNA 1: CAATCTGAATTCCGGTCTCCC
# DNA 2: TGGTGGCTACGACGGGATT
# B12: GAGAAUG (DNA:RNA)
# RNA: B3 RNA with C25G, G26A, A27G, U28A, G29A, C31G
# DNA 1: CAATCTGAATTCCGGTCTCCC
# DNA 2: TGGTGGCTACGACGGGATT
# B13: GGAAAUG (DNA:RNA)
# RNA: B3 RNA with C25G, U28A, G29A, C31G
# DNA 1: CAATCTGAATTCCGGTCTCCC
# DNA 2: TGGTGGCTACGACGGGATT
# B14: GUGAAUG (DNA:RNA)
# RNA: B3 RNA with C25G, G26U, A27G, U28A, G29A, C31G
# DNA 1: CAATCTGAATTCCGGTCTCCC
# DNA 2: TGGTGGCTACGACGGGATT
# B15: GCGAAUC (DNA:RNA)
# RNA: B3 RNA with C25G, G26C, A27G, U28A, G29A
# DNA 1: CAATCTGAATTCCGGTCTCCC
# DNA 2: TGGTGGCTACGACGGGATT
# B16: GUGAAUC (DNA:RNA)
# RNA: B3 RNA with C25G, G26U, A27G, U28A, G29A
# DNA 1: CAATCTGAATTCCGGTCTCCC
# DNA 2: TGGTGGCTACGACGGGATT
# B17: GGGAAUG (DNA:RNA)
# RNA: B3 RNA with C25G, A27G, U28A, G29A, C31G
# DNA 1: CAATCTGAATTCCGGTCTCCC
# DNA 2: TGGTGGCTACGACGGGATT
# B18: GCGAAUG (DNA:RNA)
# RNA: B3 RNA with C25G, G26C, A27G, U28A, G29A, C31G
# DNA 1: CAATCTGAATTCCGGTCTCCC
# DNA 2: TGGTGGCTACGACGGGATT
# B19: GUUAAUG (DNA:RNA)
# RNA: B1 RNA with U25G, C28A, U29A, C30U, U31G
# DNA 1: CAATCTGAATTCCGGTCTCCC
# DNA 2: TGGTGGCTACGACGGGATT
# Molecular target: T1, RBFOX1 RRM
# Test: EMSA; HiTS-Eq, 1 nM pool, 10 min; buffer printed only for the single-RNA assays: 10 mM Tris pH 7.5, 150 mM NaCl, 3.4 mM EDTA, 0.001% NP-40, 30 C
# Details: tags: His6 N-terminal (pET28a); label: 5' 32P
# Outline: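 These values rest on relative association constants, computed from read-count changes of each RNA species versus the control reaction and normalised to the cognate motif. Reads came from free RNA recovered by 8% native PAGE after purified RbFox RRM (wild type or mutant) at increasing concentrations was equilibrated for 10 min in 50 µL with 1 nM of a 5′-radiolabelled pool with 7 randomized nucleotides and DNA-annealed flanks.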
row,Binder,binding signal
1,B1,0.0126 KA relative to UGCAUGU
2,B2,0.00509 KA relative to UGCAUGU
3,B3,0.0174 KA relative to UGCAUGU
4,B4,0.017 KA relative to UGCAUGU
5,B5,0.0178 KA relative to UGCAUGU
6,B6,0.000755 KA relative to UGCAUGU
7,B7,0.0128 KA relative to UGCAUGU
8,B8,0.0167 KA relative to UGCAUGU
9,B9,0.00974 KA relative to UGCAUGU
10,B10,0.019 KA relative to UGCAUGU
11,B11,0.0104 KA relative to UGCAUGU
12,B12,0.0321 KA relative to UGCAUGU
13,B13,0.0124 KA relative to UGCAUGU
14,B14,0.0355 KA relative to UGCAUGU
15,B15,0.0124 KA relative to UGCAUGU
16,B16,0.0142 KA relative to UGCAUGU
17,B17,0.0951 KA relative to UGCAUGU
18,B18,0.0369 KA relative to UGCAUGU
19,B19,0.0118 KA relative to UGCAUGU
